Reference: PubChem BioAssay (NCI)
Where “and” joins values, the source holds several entries; their conditions need not be identical. Equal values may be shown once. The panel holds about 79,000 compounds, 15% with a hit somewhere; the sample as a whole holds those more often. Unmarked numbers belong to inactive results. Calls of active or inactive are those of the source. Cut-off read from the data, not from the text of the source: active = growth inhibition above about 70%; inactive = the rest.

Assays:
[1] = NCI Yeast Anticancer Drug Screen. Data for the rad50 strain (AID 155);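 note: 0% = growth of vehicle-only cultures of the same strain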; conditions: S. cerevisiae rad50 strain growth inhibition, hits give high values; at 50.0 µM unless noted
Summary of the method: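 Inhibition values express reduced yeast growth in compound-treated cultures relative to vehicle-treated controls.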

[2] = NCI Yeast Anticancer Drug Screen. Data for the mec2-1 strain (AID 157); conditions: S. cerevisiae mec2-1 strain, hits give high values; at 50.0 µM unless noted
Summary of the method: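 Test agents were screened against the mec2-1 yeast strain, with defined DNA repair or cell cycle alteration. Growth was scored as inhibition against vehicle-only controls.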

[3] = NCI Yeast Anticancer Drug Screen. Data for the sgs1 mgt1 strain (AID 161);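 note: 0% = growth of cultures given vehicle only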; conditions: S. cerevisiae sgs1 mgt1 strain, hits give high values; at 50.0 µM unless noted
Summary of the method: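 Test agents were incubated with a DNA-repair-mutant yeast strain. Growth was then read and compared against vehicle-treated controls.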

[4] = NCI Yeast Anticancer Drug Screen. Data for the bub3 strain (AID 167); conditions: S. cerevisiae bub3 mutant strain, hits give high values; at 50.0 µM unless noted
Summary of the method: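 Steps: expose the mutant yeast strain to compound; grow alongside vehicle-treated cultures; measure growth; express inhibition against the vehicle cultures.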

[5] = NCI Yeast Anticancer Drug Screen. Data for the mlh1 rad18 strain (AID 175); conditions: S. cerevisiae mlh1 rad18 strain growth inhibition, hits give high values; at 50.0 µM unless noted
Summary of the method: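 In this whole-cell yeast screen, a strain with altered DNA damage repair is challenged with compound, and its growth is measured against matched vehicle-treated controls.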

[6] = NCI Yeast Anticancer Drug Screen. Data for the cln2 rad14 strain (AID 165);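 note: 0% = growth equal to vehicle treated cultures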; conditions: S. cerevisiae cln2 rad14 strain, hits give high values; at 50.0 µM unless noted
Summary of the method: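 Growth of compound-exposed yeast (cln2 rad14 genotype) measured and expressed as inhibition relative to vehicle.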

Compound	growth inhibition [1]	growth inhibition [2]	growth inhibition [3]	growth inhibition [4]	growth inhibition [5]	growth inhibition [6]
COc1ccc2c(c1)c(COC(C)=O)c(C)c[n+]2[O-]	25.1%	28.8%	42.1%	22.1%	52.9%	–
CN(C)c1ccc(N=C(C#N)C(=O)c2ccccc2)cc1	-4.3%	17.6%	-6.7%	-15%	-12.2%	–
N#Cc1c(N2CCCC2)nsc1Nc1ccc(F)cc1	2.6%	2.85%	0.8%	4.4%	-9%	–
Cc1c(Cl)cccc1NC(=O)C(=O)c1c(O)c2ccc(O)cc2oc1=O	4.8%	1.25%	-19.1%	-15.6%	5.35%	–
CC(=O)C[n+]1ccccc1	-9.85%	-9%	-1.75%	15.6%	14.2%	–
O=C1C(N2CCCCC2)=C(c2ccccc2)c2ccccc21	5.1%	7.5%	-3.6%	17.1%	-10.2%	–
NC(=O)C(=Cn1c(=S)[nH]c2ccc([N+](=O)[O-])cc21)C(N)=O	-10%	-40.9%	-9.9%	-22.6%	31.9%	–
Oc1cc(O)c2c(c1)OC(c1ccc(O)c(O)c1)C(O)C2O (configuration not stated)	20.2%	6.6%	14.3%	–	30.9%	-3.55%
CCC1=CCN(c2ccccn2)OC1c1ccc(OC)cc1 (configuration not stated)	32.6%	13.7%	49.2%	40.2%	24.1%	–
CC(C)COC(c1ccc2c(c1)OCO2)C(C)Br (configuration not stated)	34.5%	39.5%	22.4%	48.5%	58.5%	–
Cc1ccc2nc(C=Nc3ccccc3Cl)cc(C)c2c1	-7.4%	-5.85%	-9.3%	–	3.2%	17.8%
CC1CC(Nc2ccc(Br)cc2)N(C(=O)c2ccc(Br)cc2)O1 (configuration not stated)	-25.9%	-1.2%	25.5%	-35%	-2.8%	–
COc1cc(OC)c(NC(=O)C2=C(C)NC(C)=C(C(=O)Nc3cc(Cl)c(OC)cc3OC)C2c2cccc([N+](=O)[O-])c2)cc1Cl	9.25%	23.9%	22.9%	–	3.7%	36.1%
Cc1ccc(S(=O)(=O)CCN2CCN(C)CC2)cc1	8.6%	-9.25%	-12.7%	-2.65%	1.05%	–
CC(CC(=O)Nc1ccccc1CC(c1c[nH]c2ccccc12)c1c[nH]c2ccccc12)C(=O)O (configuration not stated)	0.6%	-14.2%	3.4%	–	17.5%	-12.9%
CCCCNC(=S)NNC(=O)c1ccncc1	-0.35%	3.65%	-0.55%	10.7%	3.45%	–
O/N=C1\c2ccccc2-c2cccc(Br)c21	0.25%	2.9%	4.55%	-9.6%	5.45%	–
Cc1cc([N+](=O)[O-])ccc1NC(=O)n1nnc2cc(Cl)ccc21	-5.55%	0.35%	-5.85%	21%	6.9%	–
O=C(Nc1ccc(F)cc1)N1CCOCC1	1.65%	-25%	4.3%	6.8%	-9.4%	–
NC(N)=NC(N)=Nc1cc(Cl)c(Cl)cc1Cl	98.2% (active)	99.5% (active)	99.3% (active)	99.2% (active)	99.3% (active)	–
CCCCCCCCCCCCCCCC(=O)c1ccccc1	33.2%	27.2%	28.4%	21.1%	42.5%	–
c1ccc2[nH]c(CSc3nc4ccccc4s3)nc2c1	10.1%	17.2%	37.5%	-0.75%	28.6%	–

Compound	growth inhibition [1]	growth inhibition [2]	growth inhibition [3]	growth inhibition [4]	growth inhibition [5]	growth inhibition [6]
Cn1c(=O)[nH]c2ccc(Cl)cc2c1=O	2.75%	-5.85%	-3.25%	8.15%	5.85%	–
Cc1[nH]c(=O)[nH]c(=O)c1CCO	-8.9%	-2.6%	-4.25%	-28.3%	-13.4%	–
CC(C)(C(N)C(=O)O)C(N)C(=O)O (configuration not stated)	16.4%	4.8%	-17.4%	-3.55%	-8.8%	–
CC1C(=O)C(c2cccs2)(C2CCCCC2)CC[N+]1(C)C (configuration not stated)	0%	–	-6.05%	1.25%	17.4%	-19.1%
CCCCC(CC)CCC(C)O (configuration not stated)	-6.75%	-4.75%	25.6%	-16.8%	-14.7%	–
O=[N+]([O-])c1ccc[nH]1	-6.15%	-9.95%	-4.2%	3%	2%	–
CC(=O)Cc1ncn(-c2cc(C)on2)n1	-9.4%	–	-18.1%	-1.45%	-13.7%	11.6%
Cc1ccc(C(=O)O)c(/C=C2\Cc3cc(C)cc(C)c3C2=O)c1	21.1%	–	24.6%	9.85%	29.7%	16.6%
Cc1ccc(C2=Nc3cc(C)c(Cl)cc3S(=O)(=O)NN2)cc1	-29.1%	–	-48.8%	-18.5%	-26.8%	-5.2%
CCCCCCCSCC(=O)OCC	-12.6%	–	-22.5%	-6.5%	-5.75%	7.2%
COC(=O)CSSC(C)C	-29.2%	–	-22.1%	6.4%	-59.1%	5.1%
C=C1CC(COc2ccc3c(C)c(C)c(=O)oc3c2C)(c2ccccc2)OC1=O (configuration not stated)	8.85%	–	23.9%	6.7%	21.4%	4.85%
Nc1c(F)c(F)c(N=Nc2ccccc2)c(F)c1F	5.2%	7.1%	3.8%	24.4%	-17.1%	–
Cc1ccc(S(=O)(=O)C2OC(CO)C(O)C(O)C2O)cc1 (configuration not stated)	-11.5%	–	-5.55%	14.9%	-6.25%	-21.1%
CCCC(C)C(C(=O)OCC)C(=O)OCC (configuration not stated)	2.6% and -5.35%	–	-9.85% and 10.9%	-11.3% and -14%	-15.3% and -7.4%	21.5% and -17.4%
CC1(C)N=C(N)N=C(N)N1CCCOc1ccc(N)cc1	33.2%	–	11.8%	-3.55%	1.1%	5.2%
CCCCCCCCCCCCCCCCCn1nnnc1N	-8.3%	–	-7.3%	-12.3%	-11.4%	-9.95%
COc1ccc2nc(C(=O)c3ccccc3)c(C)cc2c1	8.4%	–	-10.7%	-10.9%	-13.2%	1.8%
O=[N+]([O-])c1ccc(Sc2ncnc3c2ncn3C2OC(CO)C(O)C2O)c2nonc12 (configuration not stated)	3.05%	–	-2.4%	-2.95%	33.2%	16.1%
S=C(S)Nc1cccc2ccccc12	-14.4% and 11.2%	-13.9% and -10.2%	–	–	-16.2% and 14.3%	–
C/C(=N\NC(=S)N1CCCCCC1)c1nccnc1C	85.7% (active)	–	89.7% (active)	87.4% (active)	–	86.5% (active)
